Source: PubChem BioAssay AID1259324 (C. David Weaver Laboratory, Vanderbilt University, 2017)
Out of some 34,000 compounds screened, fewer than 10 were called active.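 How the source made its calls: active means primary screen hit, no activity in plain HEK293 cells, and in GIRK2-only cells above 5% efficacy rising with concentration; inactive means the rest, including fluorescent compounds.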 Not all results are given here.

target: G protein-activated inward rectifier potassium channel 2 (Homo sapiens) (UniProt P48051); assay: GIRK2 activation atop partial GPCR stimulation – cell-based, HEK293, thallium flux, summary (AID 1259324); conditions: HEK293 GIRK2/NPY4 cells, thallium flux fluorescence
Sequence (P48051 whole entry, looked up): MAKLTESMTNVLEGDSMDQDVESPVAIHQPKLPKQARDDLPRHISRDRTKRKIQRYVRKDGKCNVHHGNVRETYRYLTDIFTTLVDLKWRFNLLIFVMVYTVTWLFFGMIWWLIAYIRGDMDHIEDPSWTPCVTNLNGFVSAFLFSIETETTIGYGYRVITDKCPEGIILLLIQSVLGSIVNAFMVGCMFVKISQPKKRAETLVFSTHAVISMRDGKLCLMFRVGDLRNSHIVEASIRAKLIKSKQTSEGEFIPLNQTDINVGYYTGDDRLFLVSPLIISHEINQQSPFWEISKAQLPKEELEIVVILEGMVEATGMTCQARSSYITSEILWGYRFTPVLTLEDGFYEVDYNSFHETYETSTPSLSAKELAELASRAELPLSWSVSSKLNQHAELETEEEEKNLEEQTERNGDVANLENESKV

outcome, inactive:
COc1ccc(NC(=O)c2ccc(C(F)(F)F)cc2)cc1N1CCCC1=O
O=C(NC1CC(=O)N(C2CC2)C1)c1ccc(-n2cccc2)cc1 (configuration not stated)
O=C(c1cccc(Cl)c1)N1CCOC(c2ccc(C(F)(F)F)cc2)C1 (configuration not stated)
CC1CCN(C(=O)CN2CCN(c3nccn3-c3cccc(Cl)c3)CC2)CC1
COc1cccc(C(=O)NNC(=O)c2ccc(=O)n(Cc3ccccc3)c2)c1OC
O=C(NCCCO)C(=O)Nc1ccc2c(c1)OCCO2
O=C(CSc1nc2ccsc2c(=O)n1CCc1ccccc1)Nc1ccccc1F
COCCNc1oc2c(c1-c1ccc([N+](=O)[O-])cc1)c(=O)oc1ccc(C)cc12
O=C(CN1CCOCC1)Nc1ccccc1-c1nc2ccccc2[nH]c1=O
O=S1(=O)CCC(n2nc(-c3ccco3)cc2NS(=O)(=O)c2cccc(Cl)c2)C1 (configuration not stated)
CC(C)(C)OC(=O)C1=NN(c2ccc(Cl)cc2)c2ncccc2S1(=O)=O
CCn1nnc2c(NCc3ccccc3OC)ncnc21
Cc1ccc(C(CNC(=O)C(=O)NCc2ccccc2)N2CCOCC2)cc1 (configuration not stated)
CS(=O)(=O)N1CCN(CCNC(=O)c2ccc([N+](=O)[O-])o2)CC1
O=C(NCc1cccs1)C(=O)NCC1CCN(C(=O)/C=C/c2ccco2)CC1
O=C(NCc1cccs1)C(=O)NCC1CCCO1 (configuration not stated)
COc1ccc(OC)c(CNC(=O)c2snc(-c3cccc(F)c3)c2N)c1
COc1ccc(CCNC(=O)COc2ccccc2Br)cc1OC
COc1cc(C)c(C)cc1S(=O)(=O)N1CCN(c2ccc(-c3cccnc3)nn2)CC1
COc1ccc(S(=O)(=O)CCCC(=O)Nc2nc(-c3ccc([N+](=O)[O-])cc3)cs2)cc1
Cc1nc(NCCNC(=O)Nc2ccccc2)cc(-n2cccn2)n1
CCN1CCc2nc(-c3ccccc3)n(CC(=O)Nc3cc(OC)cc(OC)c3)c(=O)c2C1
O=C(NCCC1=CCCCC1)C(=O)Nc1cccc(N2CCCCC2=O)c1
O=C(CN1CC(c2nc(-c3ccsc3)no2)C1)NCCc1ccccc1
Cc1nn(-c2nc(C)c(C)c(=O)[nH]2)c(C)c1CCC(=O)Nc1ccc(C(F)(F)F)cc1
O=C(Cc1ccc(NS(=O)(=O)C2CC2)cc1)NCC(F)(F)F
O=C(Cc1csc(-n2cccc2)n1)Nc1nc2ccccc2s1
Cc1cccc(NC(=O)N2CCN(c3ccc4nnc(C5CC5)n4n3)CC2)c1C
CCOc1ccc2nc(NC(=O)Cn3cnc(C(C)C)cc3=O)sc2c1
Cc1ccc(-n2ccnc2N2CCN(C(=O)c3ccccc3)CC2)cc1
CS(=O)(=O)N1CCC(C(=O)Nc2nc3ccc(F)cc3s2)CC1
Cc1nc(-c2cccc(NC(=O)Cc3c(C)[nH]c(=O)[nH]c3=O)c2)cs1
COc1cc(COCC2CCN(C(=O)/C=C/c3ccccc3Cl)CC2)cc(OC)c1
O=C(c1ccc([N+](=O)[O-])o1)N1CCN(Cc2nnnn2-c2ccc(F)c(F)c2)CC1
CC(C)(C)CN(C(=O)c1ccco1)c1ccncc1
COc1ccccc1CNC(=O)C1CN(C(C)=O)C1
Cc1ccccc1C(=O)NCCNC(=O)c1ccc(NC(=O)C(C)C)cc1
O=C(Nc1cccs1)N1CCN(c2ccc(-c3ccco3)nn2)CC1
CC(C)CCn1nc2ccc(S(=O)(=O)N3CCOCC3)cn2c1=O
Cn1nnc2c(N3CCN(C(=O)NCCOc4ccccc4)CC3)ncnc21
COc1ccc(NC(=O)C(=O)NCCC(c2ccccc2)c2ccccc2)c(OC)c1
Cc1ccc(Nc2ccc(NC(=O)/C=C/c3ccccc3)cc2)nn1
CCOc1cccc2sc(N(CCN3CCOCC3)C(=O)c3ccco3)nc12
COc1ccc(C=O)cc1Cn1c(=O)n(CCCCC(=O)NCC(C)C)c(=O)c2ccccc21
COc1cc(OC)cc(-n2c(-c3ccco3)nc3nc4ccccc4nc32)c1
Cc1ccc2nc(C3CC(=O)N(c4ccccc4)C3)[nH]c2c1 (configuration not stated)
COc1ccc(CCNC(=O)Cn2nc(-c3ccc(Cl)cc3)ccc2=O)cc1
O=C(NN1CCOCC1)c1ccc(N2CCC(Cc3ccccc3)CC2)nn1
CS(=O)(=O)N1CCCCC1C(=O)Nc1nc(-c2ccccn2)cs1 (configuration not stated)
O=C(NCCCN1CCOC(c2ccccc2)C1)c1cc2ccccc2oc1=O (configuration not stated)
COc1ccc(NC(=O)NCC(C)(O)C2CC2)cc1OC (configuration not stated)
CSc1cccc(NC(=O)NCCNc2cc(-n3cccn3)ncn2)c1
CSc1ccccc1CN1CCC(CNC(=O)c2ccc(S(=O)(=O)N(C)C)cc2)CC1
COc1ccc(N2C(=O)CN(CCC3=CCCCC3)C3CS(=O)(=O)CC32)cc1Cl (configuration not stated)
COc1cc(NC(=O)CSC2=NC3(CCCC3)N=C2c2ccccc2)cc(OC)c1
Cc1ccc(N2CC(C(=O)NCC3CCN(S(=O)(=O)C4CC4)CC3)CC2=O)cc1C (configuration not stated)
Cc1cc(-c2nnc(NC(=O)C(c3ccccc3)c3ccccc3)o2)nn1C
CCOC(=O)CNC(=O)C1COCC(=O)N1Cc1ccccc1 (configuration not stated)
COc1ccc(CCNC(=O)CCc2sc(C)nc2-c2cccs2)cc1
O=S(=O)(N1CCCCCC1)N1CCN(c2ccccc2F)CC1
CCOC(=O)c1cn[nH]c1S(=O)(=O)NCc1ccccn1
CSc1cccc(-n2nnc(C(=O)OCc3nc(-c4ccccc4)oc3C)c2C)c1
CN(C)C(CNC(=O)C(C)(C)C)c1ccccc1Cl (configuration not stated)
CC(C)CCn1nc2ccc(S(=O)(=O)N3CCCCC3)cn2c1=O
COc1ccc(NC(=O)Cn2cc(-c3ccccc3)c(N(C)C)n2)cc1OC
Cc1cc(NC(=O)C(=O)c2c(C)[nH]c3ccccc23)n(-c2nc(-c3cccs3)cs2)n1
COc1ccc(NC(=O)c2ccccc2SC)cc1N1CCCCC1=O
